Measurements from PubChem BioAssay (Tox21).
Where “and” joins values, the source holds several entries; their conditions need not be identical. Equal entries are not always repeated. Inconclusive results are not listed. Where a call stands in place of a potency, no number is given. Some compounds were tested as several samples or in several runs, with calls that do not always agree. Calls of active or inactive are those of the source. Unless noted, calls come from the whole dose curve; as a rule, active = well fitted curve in the direction sought with a large enough effect in the repeat runs; inconclusive = weak or mixed curves; inactive = no such curve, though single readings can be large; an effect the other way counts as inactive or inconclusive.

Columns and labels:
[1] = qHTS assay for small molecules that induce genotoxicity in human embryonic kidney cells expressing luciferase-tagged ATAD5 (AID 651632); note: nearly all actives have a fitted effect of over 15% in size; note: potency is the fitted concentration of half-maximal effect
Outline: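 A rise in luciferase signal from ATAD5-tagged HEK293T cells marks genetic stress. Cells were exposed to compounds for 16 hr at 37C, 5% CO2, then luciferase was quantified after a 30 min room-temperature incubation with Amplite.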

[2] = qHTS assay for small molecule agonists of the p53 signaling pathway - cell viability (AID 651633; calls by dose curve; note: nearly all actives have a fitted effect of over 30% in size; note: potency is the fitted concentration of half-maximal effect)
Outline: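 p53RE-bla cells were treated with compound for 16 hours at 37 C. Cytotoxicity was then measured as CellTiter-Glo luminescence after 30 min at room temperature.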

[3] = qHTS assay for small molecules that induce genotoxicity in human embryonic kidney cells expressing luciferase-tagged ATAD5 - cell viability (AID 651634; calls by dose curve; note: nearly all actives have a fitted effect of over 25% in size; note: potency is the fitted concentration of half-maximal effect)
Outline: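 Cytotoxicity counter-readout: after 15.5 hr compound treatment at 37C, live-cell protease activity in ATAD5-luciferase HEK293T cells measured by CellTiter-Fluor fluorescence, 30 min development at 37C.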

[4] = qHTS assay for small molecule disruptors of the mitochondrial membrane potential - cell viability (AID 720634; calls by dose curve;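 note: human HepG2 liver cancer cells; series mostly up to about 83 µM; nearly all actives have a fitted effect of over 20% in size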)
Outline: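 Cytotoxicity was quantified from ATP content by CellTiter-Glo luminescence in the same wells as the MMP dye read-out. HepG2 (2,000 cells/well) were plated overnight and exposed to compounds for 1 hr at 37 C.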

[5] = qHTS assay for small molecule disruptors of the mitochondrial membrane potential (AID 720635); note: potency is the fitted concentration of half-maximal effect
Outline: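 HepG2 cells exposed to compound 1 hr at 37C, then Mito-MPS dye 30 min. Ratio read of aggregate (540/590 nm) versus monomer (490/535 nm) fluorescence.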

[6] = qHTS assay to test for compound auto fluorescence at 590 nm (red) in HepG2 cells (AID 720674)
Outline: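 Fluorescence at 590 nm emission following 540 nm excitation was recorded from HepG2 wells one hour after compound transfer, with DMSO-only wells as vehicle and Rose Bengal sodium equivalency as the scale.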

[7] = qHTS assay to test for compound auto fluorescence at 535 nm (green) in HepG2 cells (AID 720675)
[8] = qHTS assay to test for compound auto fluorescence at 460 nm (blue) in HEK293 cells (AID 720678)
Outline: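 Intrinsic compound fluorescence is recorded in live HEK293 cultures after overnight incubation at 37C, 5% CO2, using excitation 405 nm and emission 460 nm. Values are referenced to triamterene.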

[9] = qHTS assay to test for compound auto fluorescence at 590 nm (red) in HEK293 cells (AID 720679)
Outline: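 Red autofluorescence, HEK293 cells: 2,000 cells/well; attach 4-5 hr 37C; add 23 nL cpd or DMSO; incubate o/n 37C 5% CO2; read Ex540/Em590; Rose Bengal sodium reference.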

[10] = qHTS assay for small molecule agonists of the p53 signaling pathway (AID 651631; calls by dose curve; note: nearly all actives have a fitted effect of over 15% in size; note: potency is the fitted concentration of half-maximal effect)
Outline: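 Agonist mode screen using a stably integrated beta-lactamase gene under p53 response elements in HCT-116 cells. Compound exposure lasts 16 h at 37 °C; fluorescence intensity is measured following 2 h FRET substrate loading.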

SMILES | Potency [1] | Potency [2] | Potency [3] | Potency [4] | Potency [5] | outcome [6] | outcome [7] | outcome [8] | outcome [9] | Potency [10]
O=C(CCl)c1ccc(Cl)cc1Cl | 18.8 µM (active) and 43.3 µM (active) | 5.96 µM (active) and 9.69 µM (active) and inactive | inactive | inactive | inactive and 17.1 µM (active) | inactive | inactive | inactive | inactive | –
IC(I)=C(I)I | inactive | – | 27.3 µM (active) | inactive | 4.33 µM (active) | inactive | inactive | inactive | inactive | 12.2 µM (active)
C[N+](C)(C)CCCl | inactive | – | inactive | inactive | – | inactive | inactive | inactive | inactive | inactive
N#Cc1ccc(Cl)cc1 | inactive | – | inactive | inactive | – | inactive | inactive | inactive | inactive | inactive
CC(Cl)Cl | inactive | – | inactive | inactive | – | inactive | inactive | inactive | – | inactive
CCCCCC[N+](=O)[O-] | – | inactive | – | inactive | – | inactive | – | inactive | – | inactive
CN(C)c1ccc(N(C)C)cc1 | inactive | inactive | inactive | – | inactive | inactive | inactive | inactive | inactive | inactive
COc1ccc(-c2ccccc2)cc1NNC(=O)OC(C)C | inactive | inactive | – | inactive | 56.8 µM (active) | inactive | inactive | inactive | inactive | inactive
O=C1C(Cl)C(CCl)CN1c1cccc(C(F)(F)F)c1 (stereo unspecified) | inactive | inactive | inactive | – | – | inactive | – | inactive | inactive | inactive
c1ccoc1 | inactive | inactive | inactive | inactive | inactive | inactive | inactive | inactive | – | –
CCCCN=C=O | inactive | – | inactive | inactive | – | inactive | inactive | inactive | – | inactive
CC[C@H]1C[C@H]2[C@@H]3CCC4=CC(=O)CC[C@@H]4[C@H]3CC[C@]2(C)[C@H]1O | inactive | – | inactive | inactive | – | inactive | inactive | – | inactive | inactive
BrCCCCBr | inactive | inactive | inactive | inactive | – | inactive | inactive | – | – | –
Cl/C=C\Cl | inactive | inactive | inactive | inactive | – | inactive | inactive | inactive | inactive | –
CCCN(CC1CC1)c1c([N+](=O)[O-])cc(C(F)(F)F)cc1[N+](=O)[O-] | inactive | inactive | inactive | inactive | 30.6 µM (active) | inactive | inactive | inactive | inactive | –
CCCCCCCCOC(=O)c1ccc(C(=O)OCCCCCCCC)c(C(=O)OCCCCCCCC)c1 | inactive | inactive | inactive | inactive | inactive | inactive | inactive | inactive | inactive | –

SMILES | Potency [1] | Potency [2] | Potency [3] | Potency [4] | Potency [5] | outcome [6] | outcome [7] | outcome [8] | outcome [9] | Potency [10]
Cc1ccccc1CCl | inactive | inactive | inactive | inactive | – | inactive | inactive | – | inactive | –
CNP(=O)(OC)Oc1ccc(C(C)(C)C)cc1Cl (stereo unspecified) | inactive | inactive | inactive | inactive | – | inactive | inactive | inactive | inactive | –
CCC(COC(=O)c1cc(OC)c(OC)c(OC)c1)(c1ccccc1)N(C)C (stereo unspecified) | inactive | inactive | inactive | inactive | – | inactive | inactive | inactive | inactive | –
C[C@@H]1CC[C@H]2[C@@H](C)C(=O)O[C@@H]3O[C@@]4(C)CC[C@@H]1[C@]32OO4 | inactive | inactive | 1.06 µM (active) | inactive | – | inactive | inactive | inactive | inactive | –
COc1cc(CC(C)N)cc2c1OCO2 (stereo unspecified) | inactive | inactive | inactive | inactive | – | inactive | inactive | – | inactive | –
COC(=O)c1cncn1C(C)c1ccccc1 (stereo unspecified) | inactive | inactive | inactive | inactive | – | inactive | inactive | inactive | inactive | –
ClP(Cl)(Cl)(Cl)Cl | inactive | inactive | inactive | inactive | – | inactive | inactive | – | inactive | –
NC(=O)C(Cl)(Cl)Cl | inactive | inactive | inactive | inactive | – | inactive | inactive | inactive | – | –
CN1[C@@H]2CC[C@H]1CC(OC(=O)c1cc(Cl)cc(Cl)c1)C2 (stereo partly specified) | inactive | inactive | inactive | inactive | – | inactive | inactive | inactive | inactive | –
CC(=O)[C@H]1CC[C@H]2[C@@H]3CC[C@H]4C[C@](C)(O)CC[C@]4(C)[C@H]3CC[C@]12C | inactive | inactive | inactive | inactive | inactive | inactive | inactive | inactive | inactive | –
CCOP(O)OCC | inactive | inactive | inactive | inactive | – | inactive | inactive | inactive | inactive | –
CCCCCCCCCC(=O)O[C@H]1CC[C@H]2[C@@H]3CCC4=CC(=O)CC[C@@H]4[C@H]3CC[C@]12C | inactive | inactive | inactive | inactive | – | inactive | inactive | inactive | inactive | –
Cn1cc[n+](C)c1 (tested in a mixture with another compound) | inactive | inactive | inactive | inactive | – | inactive | inactive | inactive | inactive | –
CCCC(=O)Cl | inactive | inactive | inactive | inactive | – | inactive | inactive | inactive | inactive | –
COP(=O)(OC)O/C(=C/Cl)c1cc(Cl)c(Cl)cc1Cl | inactive | inactive | inactive | inactive | – | inactive | – | inactive | inactive | –
